Unmarked numbers belong to inactive results. For some assays here: Measured potencies and affinities stand elsewhere. The source made the active and inactive calls. Unless noted, the rule behind the calls is not given here.
Experiments:
[1] = antimalarial activity against Dd2 strain (AID 2302;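 active = growth inhibition above 50% at the single 2 µM test dose, taken to imply half-maximal potency below 2 µM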;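 note: 0% = DMSO untreated growth and 100% = chloroquine plus artemisinin killed control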); settings: P. falciparum Dd2 in RBCs, LDH growth readout, 72 h; at 2 µM; hits give high values
[2] = HepG2 cytotoxicity, primary screen, cytotoxicity control for P. falciparum antimalarial project, cell-based, ATP luminescence (AID 2303;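 active = inhibition above 50%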;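 note: 0% = DMSO wells and 100% = digitonin-killed cells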); settings: HepG2 viability, 24-48 h, at 10 µM, hits give high values
[3] = molecular target: L-lactate dehydrogenase (Plasmodium falciparum (isolate CDC / Honduras)) (UniProt Q27743); experiment: PfLDH activity inhibition – cell lysate, 3D7 strain, counter-screen for P. falciparum growth inhibition project (AID 2304);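 note: 0% = vehicle and 100% = reference inhibitor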; settings: P. falciparum 3D7 crude extract, LDH APAD/NBT absorbance; at 2 µM; hits give high values
Sequence of L-lactate dehydrogenase (Plasmodium falciparum (isolate CDC / Honduras)) (Q27743 whole entry, looked up): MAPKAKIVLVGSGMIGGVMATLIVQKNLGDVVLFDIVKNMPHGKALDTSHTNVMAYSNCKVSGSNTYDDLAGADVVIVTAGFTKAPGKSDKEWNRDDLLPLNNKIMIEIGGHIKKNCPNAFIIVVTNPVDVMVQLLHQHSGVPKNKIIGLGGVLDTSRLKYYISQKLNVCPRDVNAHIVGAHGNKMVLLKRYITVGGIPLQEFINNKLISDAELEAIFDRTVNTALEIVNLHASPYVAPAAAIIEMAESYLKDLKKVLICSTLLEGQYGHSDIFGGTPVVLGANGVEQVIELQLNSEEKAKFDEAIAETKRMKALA

[4] = inhibition of 3D7 malaria parasite growth – strain 3D7 (AID 2306);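 note: 0% = DMSO wells and 100% = chloroquine plus artemisinin control wells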; settings: P. falciparum 3D7 erythrocytic growth, LDH absorbance, 72 h; at 2 µM; hits give high values
[5] = molecular target: Calcium-dependent protein kinase 1 (Plasmodium falciparum (isolate 3D7)) (UniProt P62344); experiment: PfCDPK1 kinase inhibitors, biochemical, TCAMS library (AID 1159585; cut-off not given, nearly all actives have IC50 up to about 0.98 µM;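 note: inhibitors leave more ATP so luminescence rises with inhibition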); settings: recombinant PfCDPK1, Kinase-Glo ATP depletion luminescence
Sequence of Calcium-dependent protein kinase 1 (Plasmodium falciparum (isolate 3D7)) (P62344 whole entry, looked up): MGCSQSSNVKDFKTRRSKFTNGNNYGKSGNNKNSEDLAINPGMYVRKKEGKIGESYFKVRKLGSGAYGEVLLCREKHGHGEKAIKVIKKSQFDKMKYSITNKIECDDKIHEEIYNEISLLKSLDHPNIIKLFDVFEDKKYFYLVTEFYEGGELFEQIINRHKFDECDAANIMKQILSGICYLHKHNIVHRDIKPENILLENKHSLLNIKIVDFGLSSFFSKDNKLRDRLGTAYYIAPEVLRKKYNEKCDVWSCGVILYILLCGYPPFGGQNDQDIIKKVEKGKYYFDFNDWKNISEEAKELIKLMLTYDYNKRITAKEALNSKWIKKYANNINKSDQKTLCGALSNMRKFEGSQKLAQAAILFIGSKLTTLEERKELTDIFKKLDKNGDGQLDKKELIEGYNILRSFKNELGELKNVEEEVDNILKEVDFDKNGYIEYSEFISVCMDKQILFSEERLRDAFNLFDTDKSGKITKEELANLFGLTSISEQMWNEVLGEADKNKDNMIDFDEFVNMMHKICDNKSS

[6] = molecular target: Plasmodium falciparum protein kinase 6 (PK6, PF3D7_1337100) (UniProt Q8IDW1); experiment: PfPK6 kinase inhibitors, biochemical, TCAMS library (AID 1159586); settings: recombinant PfPK6, Kinase-Glo ATP depletion luminescence
Sequence of Plasmodium falciparum protein kinase 6 (PK6, PF3D7_1337100) (Q8IDW1 1-305): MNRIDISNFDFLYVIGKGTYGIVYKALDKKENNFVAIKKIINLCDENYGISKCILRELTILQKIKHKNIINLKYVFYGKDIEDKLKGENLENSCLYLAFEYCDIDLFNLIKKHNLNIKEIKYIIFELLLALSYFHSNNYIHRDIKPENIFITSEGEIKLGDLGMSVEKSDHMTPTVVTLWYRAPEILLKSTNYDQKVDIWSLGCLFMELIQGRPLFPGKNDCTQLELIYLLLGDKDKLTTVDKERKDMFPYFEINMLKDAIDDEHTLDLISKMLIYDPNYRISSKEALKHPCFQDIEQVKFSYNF

[7] = molecular target: Protein kinase 7 (PK7), Plasmodium falciparum 3D7 (PF3D7_0213400) (UniProt Q7YTF7); experiment: inhibition of Plasmodium PK7 catalytic activity – biochemical, TCAMS antimalarial set, Kinase-Glo luminescence (AID 1159587); settings: recombinant PfPK7, Kinase-Glo ATP depletion luminescence
Sequence of Protein kinase 7 (PK7), Plasmodium falciparum 3D7 (PF3D7_0213400) (Q7YTF7 1-343): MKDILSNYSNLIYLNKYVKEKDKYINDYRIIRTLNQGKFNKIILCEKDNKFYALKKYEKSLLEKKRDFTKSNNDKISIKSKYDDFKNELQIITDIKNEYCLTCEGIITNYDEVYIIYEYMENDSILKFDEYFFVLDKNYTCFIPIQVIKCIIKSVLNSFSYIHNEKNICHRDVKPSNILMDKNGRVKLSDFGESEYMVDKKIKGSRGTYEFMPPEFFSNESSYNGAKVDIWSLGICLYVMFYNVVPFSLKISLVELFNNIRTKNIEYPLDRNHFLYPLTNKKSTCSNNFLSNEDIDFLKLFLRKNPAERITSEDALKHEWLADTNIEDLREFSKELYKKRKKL

[8] = molecular target: Calcium-dependent protein kinase 4 (Plasmodium falciparum (isolate 3D7)) (UniProt Q8IBS5); experiment: PfCDPK4 kinase inhibitors, biochemical, TCAMS library (AID 1159588; cut-off not given, nearly all actives have IC50 up to about 0.91 µM); settings: recombinant PfCDPK4, Kinase-Glo ATP depletion luminescence
Sequence of Calcium-dependent protein kinase 4 (Plasmodium falciparum (isolate 3D7)) (Q8IBS5 whole entry, looked up): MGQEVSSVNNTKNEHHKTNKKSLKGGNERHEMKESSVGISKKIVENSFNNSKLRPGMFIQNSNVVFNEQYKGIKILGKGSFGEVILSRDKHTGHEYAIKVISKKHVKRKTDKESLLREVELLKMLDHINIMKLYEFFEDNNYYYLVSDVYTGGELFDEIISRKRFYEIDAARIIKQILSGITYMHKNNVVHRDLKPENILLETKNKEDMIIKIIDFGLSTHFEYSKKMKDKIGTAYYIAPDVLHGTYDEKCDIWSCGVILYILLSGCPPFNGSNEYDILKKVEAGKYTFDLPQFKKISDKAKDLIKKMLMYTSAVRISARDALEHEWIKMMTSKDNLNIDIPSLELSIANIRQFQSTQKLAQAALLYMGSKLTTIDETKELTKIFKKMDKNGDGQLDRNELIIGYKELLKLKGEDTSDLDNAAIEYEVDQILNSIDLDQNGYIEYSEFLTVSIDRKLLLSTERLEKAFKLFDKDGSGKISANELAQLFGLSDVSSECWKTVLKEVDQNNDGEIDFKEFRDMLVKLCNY

Compound	growth inhibition [1]	inhibition [2]	inhibition [3]	growth inhibition [4]	outcome [5]	outcome [6]	outcome [7]	outcome [8]
CCCC(C)Nc1nc(C)cc(N[C@@H](Cc2ccccc2)C(=O)Nc2ccccc2)n1 (stereo partly specified)	67% (active)	50% (active)	-2%	100% (active)	inactive	inactive	inactive	inactive
Cc1cccc2[nH]c(-c3cccc(-c4cccc(NC(=O)CCc5cnc[nH]5)c4)c3)nc12	86% (active)	16%	0%	102% (active)	inactive	inactive	inactive	inactive
COc1ccc(C(=O)Nc2ccc(-c3ccc([N+](=O)[O-])cc3)cc2)cc1CCCN(C)C	9%	20%	1%	98% (active)	inactive	inactive	inactive	inactive
CCc1c(CCNCC/C=C/CCNCCc2ccc(OC)c(OC)c2CC)ccc(OC)c1OC	7%	41%	3%	100% (active)	inactive	inactive	inactive	inactive
Fc1cccc(C=NNc2ccnc3ccc(C(F)(F)F)cc23)c1	97% (active)	-2%	-4%	100% (active)	inactive	inactive	inactive	inactive
Cc1cc2nc(-c3ccc(OCC(=O)NCc4cccc(C(F)(F)F)c4)cc3)[nH]c2cc1C	1%	4%	-4%	94% (active)	inactive	inactive	inactive	inactive
CCOC(=O)c1cn(CC)c2cc(N3CCCCCC3)c(F)cc2c1=O	89% (active)	-2%	3%	94% (active)	inactive	inactive	inactive	inactive
CC(Oc1ccc(Cl)cc1)C(=O)Nc1cc(C(F)(F)F)ccc1N1CCOCC1 (stereo unspecified)	97% (active)	14%	-6%	97% (active)	inactive	inactive	inactive	inactive
CCCCCCn1c2c(c(=N)c3c1CCC3)CCC2	83% (active)	32%	-3%	97% (active)	inactive	inactive	inactive	inactive
Cc1cccc2[nH]c(-c3ccc(-c4cccc(CN5CCN(CCN6CCOCC6)CC5)c4)s3)nc12	83% (active)	33%	-2%	101% (active)	inactive	inactive	inactive	inactive
COc1ccc2c(OC)c(CNCCCCCCNCc3ccc4cc(OC)ccc4c3OC)ccc2c1	49%	100% (active)	4%	98% (active)	inactive	inactive	inactive	inactive
CCc1cn2c3c(cc(C(=O)N[C@@H](Cc4ccccc4)[C@H](O)CNC(C)(C)CCCC(C)C)cc13)N(C)S(=O)(=O)C2	98% (active)	71% (active)	8%	98% (active)	inactive	inactive	inactive	inactive
Cc1cc(OCCCNc2nc(NCCc3ccc(O)cc3)nc(N3CCNCC3)n2)c(Cl)c(C)c1Cl	8%	54% (active)	5%	99% (active)	inactive	inactive	inactive	inactive
Nc1nc(N)c2c(ccc3c2ccn3CCCC(F)(F)F)n1	34%	66% (active)	0%	97% (active)	inactive	inactive	inactive	inactive
O=[N+]([O-])c1ccc(C=NNc2nc(Nc3ccccc3)nc(Nc3ccccc3)n2)o1	61% (active)	5%	-4%	94% (active)	inactive	inactive	inactive	inactive
O=C(Nc1cccc(-c2cccc(-c3nc4ccccc4[nH]3)c2)c1)c1csnn1	27%	31%	5%	90% (active)	inactive	inactive	inactive	inactive
O=C(/C=C/c1ccccc1O)N1CCC(CCN2CCC(c3c[nH]c4ccccc34)CC2)CC1	15%	46%	-1%	100% (active)	inactive	inactive	inactive	inactive
O=S(=O)(NCCN1CCCC1)c1cccc(-c2cccc(CNCCc3cccs3)c2)c1	45%	30%	0%	102% (active)	inactive	inactive	inactive	inactive
COC(=O)c1cccc(OCCNC2CCN(C[C@H](O)c3ccnc4ccc(OC)cc34)CC2)c1	96% (active)	-7%	-10%	100% (active)	inactive	inactive	inactive	inactive

Compound	growth inhibition [1]	inhibition [2]	inhibition [3]	growth inhibition [4]	outcome [5]	outcome [6]	outcome [7]	outcome [8]
O=C(/C=C/c1ccc(Cl)c(Cl)c1)NC1CCC(CN2CCC(Cc3c[nH]c4ccccc34)CC2)CC1 (stereo unspecified)	9%	25%	-7%	101% (active)	inactive	inactive	inactive	inactive
CS(=O)(=O)Nc1ccc(-c2cnc3[nH]cc(-c4ccc(C(=O)O)cc4)c3c2)cc1	45%	-15%	-1%	95% (active)	inactive	inactive	inactive	inactive
CC1CCCN(C(=O)C(C)Nc2cc(Cl)ccc2N2CCOCC2)C1 (stereo unspecified)	96% (active)	-1%	-5%	101% (active)	inactive	inactive	inactive	inactive
Cc1cc(N[C@@H](CC(C)C)C(=O)NCCc2ccccc2)nc(Nc2ccccc2)n1	38%	1%	1%	100% (active)	inactive	inactive	inactive	inactive
O=C(N[C@H]1CCN(Cc2ccc(OCCN3CCNCC3)c(Cl)c2)C1)c1ccc(Cl)c(Cl)c1	5%	50% (active)	-1%	101% (active)	inactive	inactive	inactive	inactive
CS(=O)(=O)Nc1cccc(-c2cnc3[nH]cc(-c4ccc(C(=O)O)c(F)c4)c3c2)c1	76% (active)	27%	5%	99% (active)	inactive	inactive	inactive	inactive
O=C(Nc1ccc(-c2nc3ccccc3[nH]2)cc1)c1cccc(S(=O)(=O)N2CCCC2)c1	64% (active)	0%	-5%	100% (active)	inactive	inactive	inactive	inactive
Cc1cc(OCCCN2CCC(NS(=O)(=O)c3ccc(C(F)(F)F)cc3)CC2)c2ccccc2n1	24%	12%	1%	95% (active)	inactive	inactive	inactive	inactive
O=C(Nc1cccc(Cl)c1)c1cnc(N2CCN(c3ccncc3)CC2)c(Cl)c1	97% (active)	54% (active)	4%	101% (active)	inactive	inactive	inactive	inactive
NC1(C(=O)O)Cc2ccc(Cl)cc2C1 (stereo unspecified)	1%	0%	-3%	93% (active)	inactive	inactive	inactive	inactive
COc1ccccc1NC(=O)Nc1cccc(-c2ccc(-c3nc4c(C)cccc4[nH]3)s2)c1	46%	19%	3%	100% (active)	inactive	inactive	inactive	inactive
COc1ccc2ncc(F)c(CCN3CC[C@H](NCc4cc(C#N)c5c(c4)OCCO5)[C@H](O)C3)c2c1	47%	51% (active)	2%	96% (active)	inactive	inactive	inactive	inactive
COc1ccc(N(C)Cc2cnc3nc(N)nc(N)c3n2)cc1	-1%	15%	1%	98% (active)	inactive	inactive	inactive	inactive
Cc1cc(NN=Cc2cccc([N+](=O)[O-])c2)c2ccc(C(F)(F)F)cc2n1	51% (active)	2%	1%	101% (active)	inactive	inactive	inactive	inactive
O[C@@H](c1ccccc1)[C@@H]1CN(Cc2ccccc2)CC[C@@]1(O)c1ccccc1	82% (active)	4%	-2%	91% (active)	inactive	inactive	inactive	inactive
N#Cc1ccc(N[C@@H](CC2CCCCC2)C(=O)NCc2cc(Cl)cc(Cl)c2)c2ccccc12	88% (active)	34%	0%	94% (active)	inactive	inactive	inactive	inactive
O=C(Nc1ccc(N2CCN(Cc3ccccc3)CC2)cc1)c1cccs1	86% (active)	-1%	2%	87% (active)	inactive	inactive	inactive	inactive
O=C(/C=C/c1ccc(Cl)c(Cl)c1)NCCCCCN1CCCN(C(=O)Nc2ccc(C(F)(F)F)cc2)CC1	7%	31%	3%	102% (active)	inactive	inactive	inactive	inactive
